Experimental data from PubChem BioAssay.

Test: binders of probe aFGF2 on microarray, primary screen, stem cell growth factor project, biochemical, small-molecule microarray, fluorescence 635/667 (AID 1067);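 further: measures binding of biotinylated aFGF2 protein to printed compounds on slides; z-score merges feature fluorescence and signal-to-noise across triplicate slides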
Conditions: higher = more signal

Question: For COc1cc2c(cc1O)C(c1ccc(CN3CCCC3)cc1)N(Cc1ccc([N+](=O)[O-])o1)CC2 (stereo unspecified), which composite z-score is on record?
Answer: -0.158

Question: For COC(=O)[C@]1(CO)N=C(c2ccc(OCCCO)cc2)O[C@@H]1c1ccccc1CN=[N+]=[N-], which composite z-score is on record?
Answer: -0.155

Question: For COCCOC(=O)N1C(=O)[C@@]2(c3ccccc31)[C@H](c1ccc(OCCO)cc1)N1[C@H](c3ccccc3)[C@H](c3ccccc3)OC(=O)[C@H]1[C@@H]2C(=O)N1CCN(c2ncccn2)CC1, which composite z-score is on record?
Answer: 0.0323

Question: With COCCOC(=O)N1C(=O)[C@@]2(c3cc(C#Cc4ccc(OC)cc4)ccc31)[C@H](c1ccc(OCCO)cc1)N1[C@H](c3ccccc3)[C@H](c3ccccc3)OC(=O)[C@H]1[C@@H]2C(=O)N1CCCCCCC1 as the compound, how does the composite z-score read?
Answer: 0.684

Question: For Cc1ccccc1C(O)C1C=CC2C(=O)N(c3ccccc3)C(=O)C2N1Nc1ccccc1F (stereo unspecified), which composite z-score is on record?
Answer: 0.213

Question: With CO[C@H]1O[C@H](CO)[C@@H](OC(=O)Nc2ccc(C(F)(F)F)cc2)[C@H](OC(=O)Nc2ccccc2-c2ccccc2)[C@@H]1OC(=O)Nc1ccccc1-c1ccccc1 as the compound, how does the composite z-score read?
Answer: -0.0262

Question: With C=C(COC)C(=O)CC[C@@H](OC(C)=O)c1ccc(OCCO)cc1 as the compound, how does the composite z-score read?
Answer: -0.107

Question: With CCC(CC)C(O)C1C=CC2C(=O)N(C)C(=O)C2N1N1CCCCC1 (stereo unspecified) as the compound, how does the composite z-score read?
Answer: 0.121

Question: Which composite z-score does the source give for CCCC[C@@H]1C[C@H]1[C@@H](NC(=O)c1ccc(C(F)(F)F)cc1)c1ccc(C(=O)OC)cc1 here?
Answer: 0.589

Question: Which composite z-score does the source give for C=CCN1C(=O)[C@]2(O[C@H](CCn3cc([C@H](O)c4ccccc4)nn3)[C@@H]([Si](C)(C)c3ccc(OC)cc3)[C@@H]2C)c2cc(N3C(=O)c4cccc5cccc3c45)ccc21 here?
Answer: -0.085

Question: Which composite z-score does the source give for COc1ccc([Si](C)(C)[C@H]2[C@H](CCO)O[C@@]3(C(=O)N(Cc4ccccc4)c4ccc(N(C=O)c5ccccc5)cc43)[C@@H]2C)cc1 here?
Answer: -0.103

Question: Which composite z-score does the source give for COCCOC(=O)N1C(=O)[C@@]2(c3cc(C#Cc4ccc(OC)cc4)ccc31)[C@H](C(=O)Nc1nc3ccccc3s1)[C@H]1C(=O)O[C@H](c3ccccc3)[C@H](c3ccccc3)N1[C@@H]2c1ccccc1OCCO here?
Answer: -0.126

Question: Which composite z-score does the source give for CN(C)C(=O)[C@]1(Cc2ccccc2)N=C(c2ccc(OCCCO)cc2)O[C@@H]1c1ccccc1 here?
Answer: 0.0376

Question: With CCCCC(=C=CC[C@H](O)c1ccc(OCCO)cc1)C[C@H](O)c1ccccn1 as the compound, how does the composite z-score read?
Answer: -0.109

Question: Which composite z-score does the source give for Cc1ccc(S(=O)(=O)N2[C@@H](c3ccccc3)C(C(=O)O)=CC[C@H]2c2ccc(C#N)cc2)cc1 here?
Answer: 0.0624

Test: binders of probe aFGF10 on microarray, primary screen, stem cell growth factor project, biochemical, small-molecule microarray, fluorescence 635/667 (AID 1071);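 further: score merges 667 nm spot intensity and signal to noise from triplicate slides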
Conditions: higher = more signal

Question: Which composite z-score does the source give for CC(C)C[C@@H]1NC(=O)[C@@]23C(=O)N[C@@H](Cc4ccccc4)C2[C@H](C)[C@@]2(C)O[C@H]2C3/C=C/C/C=C\CNC(=O)[C@@H](CC(C)C)NC1=O (stereo partly specified) here?
Answer: 0.159

Question: With C=CCC(OC(C)=O)[C@@H]1[C@@H](N(Cc2ccc(-c3cccc(C(F)(F)F)c3)o2)C(=O)c2cccc3ccccc23)c2cc(OCCCO)ccc2N1C(=O)c1ccc2ccccc2c1 (stereo partly specified) as the compound, how does the composite z-score read?
Answer: 0.224

Question: With O=C1OCCC/C=C\[C@H]2OC34C=CCN(Cc5ccccc5)C(=O)[C@H]3N(CCCCCO)C(=O)[C@@H]4C12 (stereo partly specified) as the compound, how does the composite z-score read?
Answer: -0.0433

Question: With CCCC=C(CCC)[C@@H](NC(=O)c1ccccc1)c1ccc(C(=O)OC)cc1 as the compound, how does the composite z-score read?
Answer: 0.752

Question: With COC(=O)[C@@]1(Cc2ccc(F)cc2)[C@H]2c3cc(C(=O)N4CCCC4)n(CCO)c3C[C@H]2CN1C(=O)c1ccccc1 as the compound, how does the composite z-score read?
Answer: 0.603

Question: For COCCCNC(=O)[C@@]1(Sc2ccc(C)cc2)CC(=O)N(C2CCCCC2)[C@@H]1c1ccc(CO)cc1I, which composite z-score is on record?
Answer: 0.655

Question: For COc1ccc([Si](C)(C)[C@H]2[C@H](CCO)O[C@@]3(C(=O)N(Cc4ccc(N5CCOC5=O)cc4)c4ccccc43)[C@@H]2C)cc1, which composite z-score is on record?
Answer: 0.034

Question: With C=CCNC(=O)[C@@H]1[C@H]2C(=O)O[C@H](c3ccccc3)[C@H](c3ccccc3)N2[C@H](c2ccccc2OCCO)[C@@]12C(=O)N(C(=O)OCCOC)c1ccc(C#CCCO)cc12 as the compound, how does the composite z-score read?
Answer: 1.05

Question: With COCCOC(=O)N1C(=O)[C@@]2(c3ccccc31)[C@H](C(=O)N1CCCCCCC1)[C@H]1C(=O)O[C@H](c3ccccc3)[C@H](c3ccccc3)N1[C@@H]2c1ccc(O)cc1 as the compound, how does the composite z-score read?
Answer: 0.559

Question: For CCCCC(=C=CC[C@@H](O)c1cccc(OCCO)c1)CCO, which composite z-score is on record?
Answer: 0.601

Question: Which composite z-score does the source give for O=C(NCC(F)(F)F)[C@@H]1c2ccccc2C(=O)N(CC23CC4CC(CC(C4)C2)C3)[C@H]1c1ccc(CO)cc1 here?
Answer: 0.353

Question: With C=CCC(OC(C)=O)[C@@H]1[C@@H](N(Cc2cccc3ccccc23)C(=O)c2ccc(C)cc2)c2cc(OCCCO)ccc2N1C(=O)c1ccc2ccccc2n1 (stereo partly specified) as the compound, how does the composite z-score read?
Answer: 0.238

Question: For CC#CCO[Si](C#CCCCCCC)(C(C)C)C(C)C, which composite z-score is on record?
Answer: -1.16

Question: Which composite z-score does the source give for CC(C)(C)OC(=O)CC[C@]1(C(N)=O)N=C(c2ccc(OCCCO)cc2)O[C@H]1c1ccccc1CN=[N+]=[N-] here?
Answer: 0.873

Question: Which composite z-score does the source give for COc1ccc(CCNC(=O)[C@@]2(C)c3ccccc3C(=O)N(Cc3cc(C(F)(F)F)cc(C(F)(F)F)c3)[C@H]2c2ccc(CO)cc2)cc1 here?
Answer: -0.27

Question: With CN(C)CCCC[C@@H]1NC(=O)[C@@H]2C[C@H](C(=O)NCCCCCCNC(=O)CS)[C@H](c3cccc(OCCO)c3)N2C1=O as the compound, how does the composite z-score read?
Answer: 0.628

Question: With COCCCNC(=O)[C@@H]1c2ccccc2C(=O)N(C2CCCCC2)[C@H]1c1ccc(CO)cc1 as the compound, how does the composite z-score read?
Answer: -0.564

Question: Which composite z-score does the source give for COC(=O)C1=CC(CCCO)=CC(C2CC2)N(Cc2cccc(OC(F)(F)F)c2)C=C1C(=O)OC (stereo unspecified) here?
Answer: 0.216

Question: Which composite z-score does the source give for C=C(C(=O)CC[C@@H](OC(C)=O)c1cccc(OCCO)c1)C(C)C here?
Answer: 0.365

Question: Which composite z-score does the source give for COc1ccc([Si](C)(C)[C@@H]2[C@@H](CC(=O)N(CCO)Cc3ccccc3)O[C@]3(C(=O)N(Cc4ccc(N5CCC5=O)cc4)c4ccccc43)[C@H]2C)cc1 here?
Answer: 0.0667

Question: For CC(C)CNC(=O)[C@@H]1c2ccccc2C(=O)N(CC23CC4CC(CC(C4)C2)C3)[C@H]1c1ccc(CO)cc1, which composite z-score is on record?
Answer: 0.205

Question: For COc1cc2c(cc1O)C(c1ccc(CN3CCCC3)cc1)N(Cc1ccc([N+](=O)[O-])o1)CC2 (stereo unspecified), which composite z-score is on record?
Answer: 0.0497

Question: Which composite z-score does the source give for COC(=O)[C@]1(CO)N=C(c2ccc(OCCCO)cc2)O[C@@H]1c1ccccc1CN=[N+]=[N-] here?
Answer: -0.546

Question: Which composite z-score does the source give for COCCOC(=O)N1C(=O)[C@@]2(c3ccccc31)[C@H](c1ccc(OCCO)cc1)N1[C@H](c3ccccc3)[C@H](c3ccccc3)OC(=O)[C@H]1[C@@H]2C(=O)N1CCN(c2ncccn2)CC1 here?
Answer: 0.559

Question: For COCCOC(=O)N1C(=O)[C@@]2(c3cc(C#Cc4ccc(OC)cc4)ccc31)[C@H](c1ccc(OCCO)cc1)N1[C@H](c3ccccc3)[C@H](c3ccccc3)OC(=O)[C@H]1[C@@H]2C(=O)N1CCCCCCC1, which composite z-score is on record?
Answer: 0.315

Question: Which composite z-score does the source give for Cc1ccccc1C(O)C1C=CC2C(=O)N(c3ccccc3)C(=O)C2N1Nc1ccccc1F (stereo unspecified) here?
Answer: 0.737

Question: Which composite z-score does the source give for CO[C@H]1O[C@H](CO)[C@@H](OC(=O)Nc2ccc(C(F)(F)F)cc2)[C@H](OC(=O)Nc2ccccc2-c2ccccc2)[C@@H]1OC(=O)Nc1ccccc1-c1ccccc1 here?
Answer: 0.94

Question: Which composite z-score does the source give for C=C(COC)C(=O)CC[C@@H](OC(C)=O)c1ccc(OCCO)cc1 here?
Answer: 0.432

Question: Which composite z-score does the source give for CCC(CC)C(O)C1C=CC2C(=O)N(C)C(=O)C2N1N1CCCCC1 (stereo unspecified) here?
Answer: 0.837

Question: For CCCC[C@@H]1C[C@H]1[C@@H](NC(=O)c1ccc(C(F)(F)F)cc1)c1ccc(C(=O)OC)cc1, which composite z-score is on record?
Answer: 0.769

Question: With C=CCN1C(=O)[C@]2(O[C@H](CCn3cc([C@H](O)c4ccccc4)nn3)[C@@H]([Si](C)(C)c3ccc(OC)cc3)[C@@H]2C)c2cc(N3C(=O)c4cccc5cccc3c45)ccc21 as the compound, how does the composite z-score read?
Answer: 0.73

Question: With COc1ccc([Si](C)(C)[C@H]2[C@H](CCO)O[C@@]3(C(=O)N(Cc4ccccc4)c4ccc(N(C=O)c5ccccc5)cc43)[C@@H]2C)cc1 as the compound, how does the composite z-score read?
Answer: 0.199

Question: For COCCOC(=O)N1C(=O)[C@@]2(c3cc(C#Cc4ccc(OC)cc4)ccc31)[C@H](C(=O)Nc1nc3ccccc3s1)[C@H]1C(=O)O[C@H](c3ccccc3)[C@H](c3ccccc3)N1[C@@H]2c1ccccc1OCCO, which composite z-score is on record?
Answer: 0.329

Question: For CN(C)C(=O)[C@]1(Cc2ccccc2)N=C(c2ccc(OCCCO)cc2)O[C@@H]1c1ccccc1, which composite z-score is on record?
Answer: 1.08

Question: For CCCCC(=C=CC[C@H](O)c1ccc(OCCO)cc1)C[C@H](O)c1ccccn1, which composite z-score is on record?
Answer: 0.694

Question: For Cc1ccc(S(=O)(=O)N2[C@@H](c3ccccc3)C(C(=O)O)=CC[C@H]2c2ccc(C#N)cc2)cc1, which composite z-score is on record?
Answer: 1.07
